A number with no mark means an inactive call. For some of these results: Measured potencies and affinities stand elsewhere. Active and inactive are the calls of the source. Unless noted, how the calls were made is not given here.

A short description of experiment [1]: antimalarial activity against Dd2 strain (AID 2302;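 active means growth inhibition above 50% at the single 2 µM test dose, taken to imply half-maximal potency below 2 µM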;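 further: 0% = DMSO untreated growth and 100% = chloroquine plus artemisinin killed control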). As to conditions: P. falciparum Dd2 in RBCs, LDH growth readout, 72 h; at 2 µM; stronger effect = higher value.
Experiment [2] can be described thus: human hepatoma cell viability loss – ATP luminescence, cytotoxicity control for P. falciparum antimalarial project, primary screen (AID 2303;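 active means inhibition above 50%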;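 further: 0% = DMSO wells and 100% = digitonin-killed cells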). As to conditions: HepG2 viability, 24-48 h, at 10 µM, stronger effect = higher value.
The target in experiment [3] is L-lactate dehydrogenase (Plasmodium falciparum (isolate CDC / Honduras)) (UniProt Q27743). In words: PfLDH activity inhibition – cell lysate, 3D7 strain, counter-screen for P. falciparum growth inhibition project (AID 2304).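 Further: 0% = vehicle and 100% = reference inhibitor.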 The settings on record: P. falciparum 3D7 crude extract, LDH APAD/NBT absorbance; at 2 µM; stronger effect = higher value. On the technique in general: A counterscreen serves to expose hits that act by an unwanted route or on another target.

A short description of experiment [4]: inhibition of 3D7 malaria parasite growth – strain 3D7 (AID 2306).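 Further: 0% = DMSO wells and 100% = chloroquine plus artemisinin control wells.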 As to conditions: P. falciparum 3D7 erythrocytic growth, LDH absorbance, 72 h; at 2 µM; stronger effect = higher value.
Experiment [5] deals with Calcium-dependent protein kinase 1 (Plasmodium falciparum (isolate 3D7)) (UniProt P62344). Briefly: PfCDPK1 kinase inhibitors, biochemical, TCAMS library (AID 1159585; cut-off not given, nearly all actives have IC50 up to about 0.98 µM;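 further: inhibitors leave more ATP so luminescence rises with inhibition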). The settings on record: recombinant PfCDPK1, Kinase-Glo ATP depletion luminescence. In general terms: In Kinase-Glo more light means more ATP remaining.
Experiment [6] addresses Plasmodium falciparum protein kinase 6 (PK6, PF3D7_1337100) (UniProt Q8IDW1). In words: PfPK6 kinase inhibitors, biochemical, TCAMS library (AID 1159586). As to conditions: recombinant PfPK6, Kinase-Glo ATP depletion luminescence.
In experiment [7] the target is Protein kinase 7 (PK7), Plasmodium falciparum 3D7 (PF3D7_0213400) (UniProt Q7YTF7). In words: inhibition of Plasmodium PK7 catalytic activity – biochemical, TCAMS antimalarial set, Kinase-Glo luminescence (AID 1159587). As to conditions: recombinant PfPK7, Kinase-Glo ATP depletion luminescence.
For experiment [8], the target named is Calcium-dependent protein kinase 4 (Plasmodium falciparum (isolate 3D7)) (UniProt Q8IBS5). Briefly: PfCDPK4 kinase inhibitors, biochemical, TCAMS library (AID 1159588; cut-off not given, nearly all actives have IC50 up to about 0.91 µM). As to conditions: recombinant PfCDPK4, Kinase-Glo ATP depletion luminescence.
Sequence of Calcium-dependent protein kinase 4 (Plasmodium falciparum (isolate 3D7)) (Q8IBS5 whole entry, looked up): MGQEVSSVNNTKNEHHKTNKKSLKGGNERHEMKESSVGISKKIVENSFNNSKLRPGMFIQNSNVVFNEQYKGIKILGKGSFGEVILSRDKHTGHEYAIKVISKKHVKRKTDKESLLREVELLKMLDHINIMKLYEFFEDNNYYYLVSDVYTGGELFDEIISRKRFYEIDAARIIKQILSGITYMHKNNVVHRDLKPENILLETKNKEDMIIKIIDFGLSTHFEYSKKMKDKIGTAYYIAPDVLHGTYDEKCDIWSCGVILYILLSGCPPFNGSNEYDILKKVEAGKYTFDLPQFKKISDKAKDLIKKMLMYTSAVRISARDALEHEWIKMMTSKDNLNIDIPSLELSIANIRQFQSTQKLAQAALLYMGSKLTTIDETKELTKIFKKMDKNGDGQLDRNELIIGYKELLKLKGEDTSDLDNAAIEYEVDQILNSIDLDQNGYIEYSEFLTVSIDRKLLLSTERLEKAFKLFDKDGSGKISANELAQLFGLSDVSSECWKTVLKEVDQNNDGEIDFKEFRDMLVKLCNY

Sequence of L-lactate dehydrogenase (Plasmodium falciparum (isolate CDC / Honduras)) (Q27743 whole entry, looked up): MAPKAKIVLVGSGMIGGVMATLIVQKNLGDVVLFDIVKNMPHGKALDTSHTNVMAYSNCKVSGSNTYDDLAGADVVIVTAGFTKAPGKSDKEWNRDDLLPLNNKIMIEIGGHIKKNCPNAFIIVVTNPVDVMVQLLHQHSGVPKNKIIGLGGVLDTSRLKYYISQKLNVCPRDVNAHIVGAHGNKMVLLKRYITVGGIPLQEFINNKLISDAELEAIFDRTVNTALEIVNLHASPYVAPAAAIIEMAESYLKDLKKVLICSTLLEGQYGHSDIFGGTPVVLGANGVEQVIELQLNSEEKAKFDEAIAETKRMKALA
Sequence of Protein kinase 7 (PK7), Plasmodium falciparum 3D7 (PF3D7_0213400) (Q7YTF7 1-343): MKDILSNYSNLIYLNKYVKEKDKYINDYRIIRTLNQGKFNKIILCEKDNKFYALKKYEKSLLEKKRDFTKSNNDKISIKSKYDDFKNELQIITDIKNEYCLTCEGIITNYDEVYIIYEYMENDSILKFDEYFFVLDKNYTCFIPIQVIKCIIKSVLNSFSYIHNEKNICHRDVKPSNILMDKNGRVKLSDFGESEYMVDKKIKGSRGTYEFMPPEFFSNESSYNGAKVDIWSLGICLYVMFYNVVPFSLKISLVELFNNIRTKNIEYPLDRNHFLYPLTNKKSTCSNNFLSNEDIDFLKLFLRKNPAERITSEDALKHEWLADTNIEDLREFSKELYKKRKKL
Sequence of Plasmodium falciparum protein kinase 6 (PK6, PF3D7_1337100) (Q8IDW1 1-305): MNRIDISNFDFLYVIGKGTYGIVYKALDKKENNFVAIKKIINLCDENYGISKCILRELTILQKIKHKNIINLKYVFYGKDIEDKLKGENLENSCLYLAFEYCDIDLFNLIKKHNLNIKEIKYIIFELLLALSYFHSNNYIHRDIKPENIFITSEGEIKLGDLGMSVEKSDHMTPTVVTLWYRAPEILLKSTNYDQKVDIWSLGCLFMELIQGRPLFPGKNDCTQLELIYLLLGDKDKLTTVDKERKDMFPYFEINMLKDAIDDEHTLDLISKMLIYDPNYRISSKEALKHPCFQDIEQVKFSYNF
Sequence of Calcium-dependent protein kinase 1 (Plasmodium falciparum (isolate 3D7)) (P62344 whole entry, looked up): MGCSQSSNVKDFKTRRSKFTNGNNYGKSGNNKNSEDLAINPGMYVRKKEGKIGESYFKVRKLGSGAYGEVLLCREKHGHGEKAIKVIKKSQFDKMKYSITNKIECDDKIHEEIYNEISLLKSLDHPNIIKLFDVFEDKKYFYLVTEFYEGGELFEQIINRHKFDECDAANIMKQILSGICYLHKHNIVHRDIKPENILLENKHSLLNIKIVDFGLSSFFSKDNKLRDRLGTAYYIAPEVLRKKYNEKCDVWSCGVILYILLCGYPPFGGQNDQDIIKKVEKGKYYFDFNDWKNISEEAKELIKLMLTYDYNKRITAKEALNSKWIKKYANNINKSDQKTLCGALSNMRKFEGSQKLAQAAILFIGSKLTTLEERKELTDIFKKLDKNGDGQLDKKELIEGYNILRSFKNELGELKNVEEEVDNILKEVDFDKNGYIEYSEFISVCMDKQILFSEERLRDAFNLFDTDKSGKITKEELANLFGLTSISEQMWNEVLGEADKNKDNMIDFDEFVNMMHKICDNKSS

On to `COc1ccc2nccc([C@@H](O)CN3CCC(NCCOc4ccccc4[N+](=O)[O-])CC3)c2c1`, for which the figures for the growth inhibition in experiment [1] and in experiment [4] were 98% (active) and 100% (active), respectively. Further, the figures for the inhibition in experiment [2] and in experiment [3] were 4% and -2%, respectively. The outcome in experiment [5], in experiment [6], in experiment [7] and in experiment [8] was inactive.
Turning to `COc1cc(Cc2cnc(N)nc2N)ccc1Oc1ccc(N)cc1`, the growth inhibition is -1% in experiment [1] and 93% (active) in experiment [4]. Moreover, the results for the inhibition in experiment [2] and in experiment [3] were 0% and 6%, respectively. In addition, the outcome in experiment [5], in experiment [6], in experiment [7] and in experiment [8] was inactive.
On to `CCC(CSC1CCCCC1)N(C)CCN(C)C(CC)CSC1CCCCC1` (stereo not given), for which the growth inhibition in experiment [1] and in experiment [4] was 98% (active) throughout. Besides, the inhibition was 84% (active) in experiment [2] and -4% in experiment [3]. In addition, the result in experiment [5], in experiment [6], in experiment [7] and in experiment [8] was inactive.
For `CC(C)(C)c1ccc(CN2CCC(CNC(=O)c3cc(-c4cccc(C(F)(F)F)c4)cs3)C2)cc1` (stereo not given), the values for the growth inhibition in experiment [1] and in experiment [4] were 84% (active) and 100% (active), respectively. The inhibition in experiment [2] was 80% (active); in experiment [3], 1%. The outcome in experiment [5], in experiment [6], in experiment [7] and in experiment [8] was inactive.
Regarding `COc1ccc(NC(=O)[C@H](CC(C)C)Nc2cc(C)nc(NCc3ccccc3C)n2)cc1`, the values for the growth inhibition in experiment [1] and in experiment [4] were 78% (active) and 101% (active), respectively. Further, the values for the inhibition in experiment [2] and in experiment [3] were 12% and 0%, respectively. Further, the result in experiment [5], in experiment [6], in experiment [7] and in experiment [8] was inactive.
As for `Cc1[nH]c(C)c(-c2ccc(C#Cc3ccc(F)cc3F)cc2)c(=O)c1Br`, the growth inhibition in experiment [1] was 98% (active); in experiment [4], 97% (active). Also, the inhibition in experiment [2] is 11%; in experiment [3], -1%. The result in experiment [5], in experiment [6], in experiment [7] and in experiment [8] was inactive.
Turning to `N#Cc1ccc2c(c1)CCN(CCC1CCC(NC(=O)/C=C/c3ccc4ccccc4c3)CC1)CC2` (stereo not given), the growth inhibition in experiment [1] was 12%; in experiment [4], 97% (active). Also, the inhibition is 20% in experiment [2] and 4% in experiment [3]. The result in experiment [5], in experiment [6], in experiment [7] and in experiment [8] was inactive.
Regarding `O=C(CCc1cccc(O)c1)NCC(NCCCNc1cc(=O)c2ccccc2[nH]1)c1cc(Br)cc(Br)c1` (stereo not given), the growth inhibition is 37% in experiment [1] and 86% (active) in experiment [4]. Also, the results for the inhibition in experiment [2] and in experiment [3] were -6% and -4%, respectively. In addition, the outcome in experiment [5], in experiment [6], in experiment [7] and in experiment [8] was inactive.
For `CN1CCN(c2ccc(Nc3ccnc4ccc(-c5ccccc5)cc34)cc2)CC1`, the growth inhibition in experiment [1] and in experiment [4] was 101% (active) each time. Moreover, the inhibition in experiment [2] was 20%; in experiment [3] it was -2%. Further, the result in experiment [5], in experiment [6], in experiment [7] and in experiment [8] was inactive.
As for `CCc1ccc(O)c(-c2cc(C(=O)Nc3cccnc3)[nH]n2)c1`, the growth inhibition in experiment [1] was 99% (active); in experiment [4], 98% (active). Moreover, the inhibition in experiment [2] is -4%; in experiment [3] it was -7%. Moreover, the outcome in experiment [5], in experiment [6], in experiment [7] and in experiment [8] was inactive.
Regarding `COc1ccc(CSC2CCCCC23NC(=S)NC3=S)cc1` (stereo not given), the figures for the growth inhibition in experiment [1] and in experiment [4] were -3% and 97% (active), respectively. In addition, the inhibition in experiment [2] is -5%; in experiment [3], -1%. For the same compound, the outcome in experiment [5], in experiment [6], in experiment [7] and in experiment [8] was inactive.
As to `OCC(CO)(CO)NCc1ccc2c3c(cccc13)-c1ccccc1-2`, the growth inhibition in experiment [1] is 76% (active); in experiment [4] it was 87% (active). Further, the results for the inhibition in experiment [2] and in experiment [3] were 73% (active) and 0%, respectively. Moreover, the outcome in experiment [5], in experiment [6], in experiment [7] and in experiment [8] was inactive.
On to `COc1cc2c(cc1OC)C(C(=O)c1ccccc1)=NCC2`, for which the growth inhibition in experiment [1] was 62% (active); in experiment [4] it was 85% (active). Further, the inhibition in experiment [2] was 19%; in experiment [3], 0%. In addition, the outcome in experiment [5], in experiment [6], in experiment [7] and in experiment [8] was inactive.
With `CCCCNCC(O)COc1ccccc1-c1ccc(N/N=C/c2cccc3ccccc23)nn1` (stereo not given), the growth inhibition is 8% in experiment [1] and 99% (active) in experiment [4]. Moreover, the inhibition in experiment [2] was 38%; in experiment [3], -4%. For the same compound, the result in experiment [5], in experiment [6], in experiment [7] and in experiment [8] was inactive.
Consider `Nc1cccc(CNCc2cccc(-c3ccc(-c4nc5ccccc5[nH]4)s3)c2)c1`, for which the growth inhibition was 90% (active) in experiment [1] and 101% (active) in experiment [4]. Further, the inhibition in experiment [2] is 8%; in experiment [3] it was -1%. For the same compound, the outcome in experiment [5], in experiment [6], in experiment [7] and in experiment [8] was inactive.
Regarding `Cc1ccc(CNC(=O)c2cc3c(=O)n4cccc(C)c4nc3n(CCN3CCOCC3)c2=N)cc1`, the results for the growth inhibition in experiment [1] and in experiment [4] were 21% and 97% (active), respectively. Also, the inhibition is 31% in experiment [2] and -6% in experiment [3]. For the same compound, the outcome in experiment [5], in experiment [6], in experiment [7] and in experiment [8] was inactive.
As to `COC(=O)c1ccc(OCC(C)NCC(O)c2cccc(C(F)(F)F)c2)cc1` (stereo not given), the figures for the growth inhibition in experiment [1] and in experiment [4] were 81% (active) and 94% (active), respectively. For the same compound, the figures for the inhibition in experiment [2] and in experiment [3] were 6% and -2%, respectively. For the same compound, the outcome in experiment [5], in experiment [6], in experiment [7] and in experiment [8] was inactive.
Turning to `COc1cc(Cc2cnc(N)nc2N)cc(OCCCCCCN2C(=O)c3ccccc3C2=O)c1OC`, the values for the growth inhibition in experiment [1] and in experiment [4] were 3% and 95% (active), respectively. The inhibition in experiment [2] is 15%; in experiment [3] it was 2%. The outcome in experiment [5], in experiment [6], in experiment [7] and in experiment [8] was inactive.
For the compound `Cc1cc(OCC(=O)Nc2ccc(-c3nc4ccccc4[nH]3)cc2)cc(C)c1Cl`, the growth inhibition in experiment [1] is 0%; in experiment [4], 99% (active). The inhibition was 5% in experiment [2] and -1% in experiment [3]. In addition, the outcome in experiment [5], in experiment [6], in experiment [7] and in experiment [8] was inactive.
As to `CC(=O)OC[C@H]1O[C@@H](C#Cc2ccccc2)[C@H](OC(C)=O)[C@@H](OC(C)=O)[C@@H]1OC(C)=O`, the figures for the growth inhibition in experiment [1] and in experiment [4] were 90% (active) and 95% (active), respectively. Besides, the inhibition in experiment [2] was 5%; in experiment [3], 0%. Also, the result in experiment [5], in experiment [6], in experiment [7] and in experiment [8] was inactive.

The inhibition is the relative decrease from the control value, in per cent.

Source of the values: PubChem BioAssay.
